Active and inactive are the calls of the source. The calls were made as follows: active = hit-call score of the fitted dose curve at least 0.9, where 1 is the maximum; inactive = score below 0.9.
Molecular target: CYP2B6, CYP2B6 (gene 1555) (UniProt P20813)
Test: ERF_FR_ADME_hCYP2B6: Eurofins (ERF) CYP450-related Enzyme Activity (ADME) LeadHunter Assay for CYP2B6
Description: ERF_FR_ADME_hCYP2B6 is a biochemical, single-readout assay that uses extracted gene-proteins in a cell-free assay. Measurements were taken 0.5 hour after chemical dosing in a 96-well plate. See CYP2B6 inhibition (recombinant, EFC substrate).ERF_FR_ADME_hCYP2B6 is an assay component calculated from the ERF_FR_ADME_hCYP2B6 assay. It is designed to measure enzyme activity using a type of enzyme reporter as detected by fluorescence intensity of HFC with fluorimetry technology.Data from the assay component ERF_FR_ADME_hCYP2B6 was analyzed at the assay endpoint, ERF_FR_ADME_hCYP2B6, in the positive analysis fitting direction relative to acetonitrile as the negative control and baseline of activity. Using a type of enzyme reporter, loss-of-signal activity can be used to understand changes in enzymatic activity as they relate to gene CYP2B6. To generalize the intended target to other relatable targets, this assay endpoint is annotated to the cyp intended target family, where the subfamily is steroidogenesis-related.
[…] are incubated for 15 minutes at 37 C with Bupropion as substrate and Clopidogrel as control inhibitor. Test Sample Requirements: Minimum for 1) Screen: 25 ul of 10 mM stock -OR- 1 mg (pre-weighed) for 10 uM final testing. 2) Dose Response: 60 ul of 10 mM stock -OR- 1 mg (pre-weighed). uM.

CYP2B6, CYP2B6 (gene 1555), sequence (P20813 whole entry, looked up): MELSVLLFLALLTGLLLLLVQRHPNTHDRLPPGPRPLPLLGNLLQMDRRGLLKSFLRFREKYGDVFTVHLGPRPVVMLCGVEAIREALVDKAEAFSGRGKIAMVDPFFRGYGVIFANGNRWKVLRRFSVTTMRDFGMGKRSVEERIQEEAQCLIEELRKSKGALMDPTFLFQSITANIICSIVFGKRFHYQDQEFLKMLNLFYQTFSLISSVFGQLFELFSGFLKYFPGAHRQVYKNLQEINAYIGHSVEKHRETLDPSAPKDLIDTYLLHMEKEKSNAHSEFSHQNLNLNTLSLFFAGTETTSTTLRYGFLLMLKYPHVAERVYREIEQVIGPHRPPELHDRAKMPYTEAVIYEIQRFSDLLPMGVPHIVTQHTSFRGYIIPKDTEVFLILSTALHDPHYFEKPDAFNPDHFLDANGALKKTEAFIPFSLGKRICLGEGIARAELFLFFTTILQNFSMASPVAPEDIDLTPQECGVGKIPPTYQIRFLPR

SMILES	AC50
O=C(/C=C/c1ccc(O)cc1)CC(=O)/C=C/c1ccc(O)cc1	1.27 µM (active)
